Inhibition data for 96 molecules are collected here from PubChem BioAssay AID1619 (SRMLSC, 2009).

The campaign covered roughly 220,000 compounds. About 830 (0.38%) were called active. The list is a sample of the results. Entries with a potency or affinity are not part of this list. Unmarked numbers belong to inactive results.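 The calls were made as follows: active = compound inhibiting the enzyme by more than half at any dose during confirmatory dose-response retesting; inconclusive = strong single-dose inhibitors picked by rank but not retested; inactive = the rest.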

In general, inhibition refers to the change of the read-out against control, counted positive when it falls.

In this experiment the target is Leucine aminopeptidase (Plasmodium falciparum (isolate 3D7)) (UniProt Q8IL11). Description: P. falciparum M17LAP inhibitors, primary screen, biochemical, fluorogenic H-Leu-NHMec substrate, 1536-well (AID 1619).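 Also: plate controls were full reaction with DMSO carrier for no effect and no enzyme background for full effect.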 Conditions: recombinant M17LAP, H-Leu-NHMec fluorogenic kinetic assay; at 30 µM; hits give high values.
Sequence of Leucine aminopeptidase (Plasmodium falciparum (isolate 3D7)) (Q8IL11 whole entry, looked up): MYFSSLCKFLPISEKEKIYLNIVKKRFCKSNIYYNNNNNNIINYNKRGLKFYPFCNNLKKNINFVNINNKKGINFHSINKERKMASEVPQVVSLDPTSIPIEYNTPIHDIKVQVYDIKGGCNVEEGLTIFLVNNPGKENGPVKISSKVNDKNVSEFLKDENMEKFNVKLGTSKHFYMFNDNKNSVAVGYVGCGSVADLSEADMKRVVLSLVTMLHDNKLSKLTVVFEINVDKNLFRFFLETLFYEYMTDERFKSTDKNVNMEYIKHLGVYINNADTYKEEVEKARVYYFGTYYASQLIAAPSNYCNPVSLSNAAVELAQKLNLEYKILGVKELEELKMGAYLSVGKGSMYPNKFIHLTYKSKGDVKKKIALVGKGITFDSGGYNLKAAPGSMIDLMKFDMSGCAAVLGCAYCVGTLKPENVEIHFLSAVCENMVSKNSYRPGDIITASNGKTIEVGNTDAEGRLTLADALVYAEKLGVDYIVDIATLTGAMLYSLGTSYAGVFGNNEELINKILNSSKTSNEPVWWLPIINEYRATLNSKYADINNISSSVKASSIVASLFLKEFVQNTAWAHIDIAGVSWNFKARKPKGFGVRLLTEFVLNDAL
In the case of `COc1c(Cl)cc(-c2noc(C)c2C(=O)NCc2ccc3c(c2)OCO3)cc1Cl`, the inhibition is 2.83%.

Regarding `Cc1ccnc(NC(=O)C2CCC(CNc3c(N4CCCC4)c(=O)c3=O)CC2)c1` (stereo unspecified), the inhibition was 15.6%.

`CC(C)Nc1nnc(SC(C)C(=O)Nc2ccc(Cl)cn2)s1` (stereo unspecified): the inhibition is 5.71%.

For `COC(=O)N/N=C/c1ccc(OC(=O)/C=C/c2ccco2)cc1`, the inhibition was -6.97%.

Regarding `CCOc1cccc2sc(N(CCN(CC)CC)C(=O)c3cccc([N+](=O)[O-])c3)nc12`, the inhibition is 3.1%.

In the case of `O=C(CSC1=NCCS1)Nc1ccc(S(=O)(=O)NC2CCCCC2)cc1`, the inhibition was 8.51%.

Consider `COc1cc(NS(=O)(=O)c2ccc(NC(C)=O)cc2)nc(OC)n1`, for which the inhibition is -0.66%.

Turning to `O=C(COC(=O)c1n[nH]c2ccccc12)c1cc(F)ccc1F`, the inhibition is 3.93%.

As to `COC(=O)c1cc(NC(C)=O)ccc1N1CCOCC1`, the inhibition is 8.76%.

Take `CC(C)(C)c1ccc(C2C(C#N)=C(N)Oc3n[nH]c(-c4cccnc4)c32)cc1` (stereo unspecified): the inhibition is 3.44%.

For `Cc1ccc(Cn2ccc(NC(=O)c3cc4nc5c(c(C(F)(F)F)n4n3)CCc3ccccc3-5)n2)cc1`, the inhibition was 13.9%.

As to `COc1ccc(CC(CC(=O)O)C(=O)NCc2ccccc2)cc1` (stereo unspecified), the inhibition is -4.42%.

For `CCOc1ccc(NC(=O)C(CC(=O)O)Cc2ccccc2)cc1` (stereo unspecified), the inhibition was 1.68%.

On to `COc1ccc(C(CC(=O)Nc2ccc(F)cc2)c2ccccc2)cc1` (stereo unspecified), for which the inhibition is -0.86%.

On to `COc1ccc(NC(=O)C(CC(=O)O)Cc2ccc(C)cc2)cc1` (stereo unspecified), for which the inhibition was 53%.

`COc1ccc(NC(=O)C(CC(=O)O)C(C)c2ccccc2)cc1` (stereo unspecified): the inhibition was -2.5%.

Regarding `COc1ccc(OC)c(NC(=O)C(CC(=O)O)Cc2ccc(Cl)cc2)c1` (stereo unspecified), the inhibition is 35.7%.

In the case of `COc1ccc(NC(=O)Cc2ccccc2)cc1`, the inhibition was 34.6%.

Consider `COc1ccc(NC(=O)C(Cc2ccccc2)n2cccc2)cc1` (stereo unspecified), for which the inhibition is -2.31%.

Regarding `CCOC(=O)Nc1ccc2nc3n(c(=O)c2c1)CCCCC3`, the inhibition was 9.64%.

In the case of `COc1ccc2ccccc2c1CN1CCN(Cc2ccccc2)CC1`, the inhibition is 7.12%.

With `CN1CCN(c2cc(=O)n(Cc3ccc(F)cc3)c(=O)[nH]2)CC1`, the inhibition is -0.83%.

For `COc1ccc(-c2nc(=S)[nH][nH]2)cc1OC`, the inhibition is -3.54%.

Take `O=C(O)CC(Cc1ccc(Cl)cc1)C(=O)Nc1ccc([N+](=O)[O-])cc1` (stereo unspecified): the inhibition was 44.7%.

As to `O=C(O)CC(NNC(=O)c1ccccc1)C(=O)Nc1ccc([N+](=O)[O-])cc1` (stereo unspecified), the inhibition is 4.13%.

Consider `c1ccc(COc2ccc(CNCc3cccs3)cc2)cc1`, for which the inhibition was 0.61%.

For `Cc1cc(NC(=O)CSc2nnc(CNc3ccc(F)cc3)n2C2CCCCC2)no1`, the inhibition was -6.09%.

For the molecule `COc1cc2nc(C3CCC3)nc(N3CCN(c4ccccc4OC)CC3)c2cc1OC`, the inhibition was 7.31%.

For `COc1cc(CO)cc(Br)c1OCC(=O)O`, the inhibition was -4.17%.

With `CCOc1c(Br)cc(CNc2ccc3c(c2)OCCO3)cc1OC`, the inhibition was 2.99%.

Turning to `COc1cc(CNc2ccc(N3CCOCC3)cc2)cc(Br)c1OC`, the inhibition was -2.11%.

Turning to `CCOc1c(Br)cc(CNC2CCCCCCC2)cc1OC`, the inhibition is -3.96%.

In the case of `CCOC(=O)c1nc(Nc2ccc(C(=O)O)cc2)c2ccccc2n1`, the inhibition was 23.8%.

As for `CCOc1ccc(N2C(=O)/C(=C/c3ccccc3)N=C2SC)cc1`, the inhibition is 2.97%.

Consider `COC1=C(OC)C(=O)C(CCCCCCCCCCO)=C(C)C1=O`, for which the inhibition was -2.37%.

On to `CS(=O)(=O)N(CC(=O)NC1CCCCC1)Cc1ccc(Cl)cc1`, for which the inhibition is 4.5%.

On to `COc1ccc(NC(=O)CN2c3cccc4cccc(c34)S2(=O)=O)c(OC)c1`, for which the inhibition is 13.8%.

As to `O=C(CN1c2cccc3cccc(c23)S1(=O)=O)Nc1ccccc1`, the inhibition was 2.82%.

As to `O=C(CN1C(=O)c2ccccc2S1(=O)=O)NC1CCCC1`, the inhibition is 33.2%.

`CC(C)NC(=O)CN1C(=O)c2ccccc2S1(=O)=O`: the inhibition is 7.45%.

As to `CN(c1cccc(NC(=O)CN2C(=O)c3ccccc3S2(=O)=O)c1)S(C)(=O)=O`, the inhibition was 51.6%.

Regarding `O=C(CN1C(=O)c2ccccc2S1(=O)=O)NC1CCCCCC1`, the inhibition was 5.61%.

As to `O=C(CCN1C(=O)c2ccccc2S1(=O)=O)Nc1ccccc1`, the inhibition was 6.82%.

For the molecule `O=C(CN1C(=O)c2ccccc2S1(=O)=O)Nc1cccnc1`, the inhibition was 27.9%.

As for `COc1ccc(NS(=O)(=O)c2cccc(C(=O)N/N=C/c3ccc4c(c3)OCCO4)c2)cc1`, the inhibition was 6.63%.

Take `COc1ccccc1-c1noc(-c2cccnc2)n1`: the inhibition was -3.7%.

As for `CCOC(=O)c1[nH]c(C)c(C(=O)N2CCc3c([nH]c4ccccc34)C2c2ccccn2)c1C` (stereo unspecified), the inhibition is -1.65%.

For `COC(=O)C(C(=O)NCC1CCCO1)C1CCCCCC1` (stereo unspecified), the inhibition is 13.6%.

As to `CCOC(=O)CSC(CC)C(=O)Nc1nnc(C(C)C)s1` (stereo unspecified), the inhibition was 20.9%.

As for `CCc1nnc(NC(=O)C(CC)c2ccccc2)s1` (stereo unspecified), the inhibition was -2.8%.

Turning to `COC(=O)CSC(C)C(=O)Nc1nnc(C(C)C)s1` (stereo unspecified), the inhibition is -2.42%.

Regarding `CCC(Sc1nc2ccccc2s1)C(=O)Nc1nnc(C)s1` (stereo unspecified), the inhibition is 22.9%.

Regarding `CC(C)c1nnc(NC(=O)CSc2nc3ccccc3s2)s1`, the inhibition was -2.5%.

As for `CCc1nnc(NC(=O)C(C)C)s1`, the inhibition is -5.28%.

In the case of `Cc1cc(-c2ccco2)n(CC(=O)NCCN(C)C)n1`, the inhibition is -1.86%.

On to `CCCCNC(=O)NC12CC3CC(CC(C3)C1)C2`, for which the inhibition was 3.38%.

As for `S=C(Nc1ccccc1Cl)NC1CC2CCCC(C1)N2C1CC1` (stereo unspecified), the inhibition was 19.9%.

With `COc1ccc(-c2nc3ccccc3[nH]2)cc1`, the inhibition is 12.5%.

Turning to `COc1ccc(-c2noc(=O)[nH]2)cc1`, the inhibition was -9.72%.

Turning to `O=C(CCn1c(=O)oc2ccccc21)Nc1nccs1`, the inhibition is 0.79%.

For the molecule `Nc1cc(C2CCCC2)nn1-c1ccccc1`, the inhibition is 16.1%.

Regarding `Cc1nn(CC(=O)NCCCN2CCOCC2)c(C)c1[N+](=O)[O-]`, the inhibition was 3.72%.

As to `COC(=O)NCc1cc2cc(Cl)ccc2[nH]1`, the inhibition is 8.05%.

Regarding `O=S(=O)(N/N=C\C=C\c1ccccc1)c1ccc(Br)cc1`, the inhibition was 31.2%.

Consider `O=S(=O)(Nc1ccn(-c2ccccc2)n1)c1ccc(Br)cc1`, for which the inhibition is 21.4%.

Regarding `Cc1ccc(C(=O)Nc2ccccc2C(=O)N2CC3(C)CC2CC(C)(C)C3)cc1` (stereo unspecified), the inhibition was -0.05%.

As to `COc1ccc(C[C@H]2CN3C(=NC[C@@H]3C(C)C)N2C[C@H](C)NC(=O)c2ccc(C)c(Br)c2)cc1`, the inhibition is -1.28%.

Regarding `COc1ccc2c(c1OC)C(=O)OC2Nc1nc(-c2cc3cc(Br)ccc3oc2=O)cs1` (stereo unspecified), the inhibition is -3.55%.

With `COc1ccc2c(c1OC)C(=O)OC2Nc1nc(-c2cc3cc([N+](=O)[O-])ccc3oc2=O)cs1` (stereo unspecified), the inhibition was 42.4%.

Turning to `CSc1nsc(SC)c1CO`, the inhibition is -0.7%.

As for `Cc1cccc(NC(=O)CSc2nc(C)c(Cc3ccccc3)c(=O)[nH]2)c1`, the inhibition was -0.73%.

On to `Cc1cccc(NC(=O)CSc2nc3nc(C)cc(C)c3c(=O)[nH]2)c1`, for which the inhibition is 15.8%.

With `CC(=O)Nc1c(O)nc(SCC(=O)Nc2ccc(C(C)=O)cc2)[nH]c1=O`, the inhibition is 21.4%.

Consider `Cc1cccc(NC(=O)CSc2nc3c(c(=O)[nH]2)CCC3)c1C`, for which the inhibition was 49.7%.

In the case of `Cc1cccc(NC(=O)CSc2nc3c(c(=O)[nH]2)CCCC3)c1C`, the inhibition was 12.7%.

As to `CC(=O)Nc1c(O)nc(SCC(=O)Nc2c(C)cccc2C)[nH]c1=O`, the inhibition was 13.4%.

With `S=c1[nH]ncn1/N=C/c1cccc(Oc2ccccc2)c1`, the inhibition was 13.2%.

Regarding `Cc1ccc(CNc2ccc(S(=O)(=O)N3CCOCC3)cc2[N+](=O)[O-])cc1`, the inhibition is -4.05%.

`CCCC1C2C(=O)N(c3ccccc3)C(=O)C2ON1c1ccccc1` (stereo unspecified): the inhibition was -10.4%.

In the case of `CCc1ccc(OC(=O)c2ccn(CC)n2)cc1`, the inhibition is 2.96%.

For `CCOC(=O)c1c(C)[nH]c(C)c1C(=O)COC(=O)c1ccc(O)cc1`, the inhibition is 0.26%.

For the molecule `Cc1ccc(NC(=O)c2ccccc2-c2ccccc2C(=O)O)cc1C`, the inhibition is 4.01%.

For the molecule `O=C(O)c1ccccc1-c1ccccc1C(=O)Nc1ccccc1`, the inhibition is -2.4%.

Consider `O=C(CSc1nc2ccc(NC(=O)C3CCCCC3)cc2s1)NCC1CCCO1` (stereo unspecified), for which the inhibition was 2.95%.

Regarding `O=C(Nc1ccc(N2C(=O)C3CCCCC3C2=O)cc1Cl)c1cccs1` (stereo unspecified), the inhibition is -2.37%.

For `Cc1ccc(-n2c(C)cc(C(=O)COC(=O)C3=NNC(=O)CC3)c2C)cc1`, the inhibition is 30.1%.

With `Cc1cc(C(=O)COC(=O)C2=NNC(=O)CC2)c(C)n1-c1ccccc1`, the inhibition was 7.43%.

For `Cc1cc(C(=O)COC(=O)c2ccc[nH]c2=O)c(C)n1C`, the inhibition is 14.9%.

As to `COCCn1c(C)cc(C(=O)COC(=O)c2ccc[nH]c2=O)c1C`, the inhibition was 49.1%.

For `Cc1cc(C(=O)COc2ccccc2C(N)=O)c(C)n1C1CC1`, the inhibition is -2.25%.

Turning to `Cc1cc(C(=O)COC(=O)c2ccc[nH]c2=O)c(C)n1-c1ccccc1F`, the inhibition was 8.77%.

As for `Cc1cc(C(=O)COC(=O)c2ccc(O)cc2)c(C)n1CCc1ccc(F)cc1`, the inhibition was 13.2%.

`Cc1ccc(-n2c(C)cc(C(=O)COC(=O)c3c(C)noc3C)c2C)cc1`: the inhibition was 0.29%.

With `CCCn1c(SCC(=O)NC(=O)Nc2ccc(C)cc2C)n[nH]c1=O`, the inhibition is -6.72%.

With `O=C(Cn1ccc([N+](=O)[O-])n1)NCCc1c[nH]c2ccccc12`, the inhibition was -5.35%.

As for `C=CCn1c(=O)c2ccccc2n2c(SCC(=O)Nc3sc(C(=O)N(CC)CC)c(C)c3C(=O)OCC)nnc12`, the inhibition is 1.64%.
